21 sequences from publication PMC11006913 can be followed below.

Numbering of substitutions follows the chain as printed.

What all share (assay): PBM; 200 nM protein, PBS
Common to all, as to details: dsDNA, one strand shown

In assay [1] the target is HOXA4 (Homo sapiens, UniProt Q00056 201-287, W262R).
Assay [2] addresses T1, PAX4 (Homo sapiens, UniProt O43316 9-242).
T1 sequence: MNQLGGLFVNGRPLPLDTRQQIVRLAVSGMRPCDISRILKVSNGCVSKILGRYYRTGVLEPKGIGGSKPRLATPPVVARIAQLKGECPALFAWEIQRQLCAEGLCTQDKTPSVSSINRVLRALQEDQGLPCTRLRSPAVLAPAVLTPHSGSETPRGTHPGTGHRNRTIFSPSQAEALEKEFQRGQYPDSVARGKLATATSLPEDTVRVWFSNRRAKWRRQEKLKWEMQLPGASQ

Assay [3] addresses HOXA4 (Homo sapiens, UniProt Q00056 201-287, R217L).
Assay [4] addresses HOXA4 (Homo sapiens, UniProt Q00056 201-287).
Assay [5] concerns the target T2, PAX4 (Homo sapiens, UniProt O43316 9-242, R227W).
T2 sequence: T1 sequence with R219W

Assay [6] addresses PRRX1 (Homo sapiens, UniProt P54821 80-166).
For assay [7], the target named is HOXD13 (Homo sapiens, UniProt P35453 263-343).
Assay [8] deals with T3, SIX6 (Homo sapiens, UniProt O95475 114-200, L143V).
T3 sequence: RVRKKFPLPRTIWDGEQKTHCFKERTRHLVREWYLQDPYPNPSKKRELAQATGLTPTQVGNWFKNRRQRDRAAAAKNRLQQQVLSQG

Assay [9] deals with T4, SIX6 (Homo sapiens, UniProt O95475 114-200, H141N).
T4 sequence: T3 sequence with H28N, V30L

For assay [10], the target named is T5, SIX6 (Homo sapiens, UniProt O95475 114-200, L143M).
T5 sequence: T3 sequence with V30M

Assay [11] deals with T6, SIX6 (Homo sapiens, UniProt O95475 114-200, L143I).
T6 sequence: T3 sequence with V30I

Assay [12] has as its target T7, SIX6 (Homo sapiens, UniProt O95475 114-200, T165A).
T7 sequence: T3 sequence with V30L, T52A

In assay [13] the target is T8, SIX6 (Homo sapiens, UniProt O95475 114-200).
T8 sequence: T3 sequence with V30L

Assay [14] has as its target HOXC10 (Homo sapiens, UniProt Q9NYD6 254-340).
The target of assay [15] is HOXC10 (Homo sapiens, UniProt Q9NYD6 254-340, K271E).
Assay [16] deals with PITX2 (Homo sapiens, UniProt Q99697 72-157).
Assay [17] concerns the target HOXA7 (Homo sapiens, UniProt P31268 116-202).
Assay [18] has as its target HOXA7 (Homo sapiens, UniProt P31268 116-202, W177C).
Assay [19] deals with HOXD13 (Homo sapiens, UniProt P35453 263-343, T313R).
Assay [20] concerns the target HOXD13 (Homo sapiens, UniProt P35453 263-343, T313A).

HOXA4 (Homo sapiens, UniProt Q00056 201-287, R217L), sequence (Q00056 201-287 R217L): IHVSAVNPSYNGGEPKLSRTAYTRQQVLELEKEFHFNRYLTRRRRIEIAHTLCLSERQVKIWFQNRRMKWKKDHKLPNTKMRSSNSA
HOXA7 (Homo sapiens, UniProt P31268 116-202, W177C), sequence (P31268 116-202 W177C): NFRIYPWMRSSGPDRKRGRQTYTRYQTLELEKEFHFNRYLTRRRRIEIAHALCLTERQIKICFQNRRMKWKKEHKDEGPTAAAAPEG
PRRX1, sequence (P54821 80-166): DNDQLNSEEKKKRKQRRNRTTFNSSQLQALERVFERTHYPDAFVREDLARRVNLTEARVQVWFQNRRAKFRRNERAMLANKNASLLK
HOXD13 (Homo sapiens, UniProt P35453 263-343, T313A), sequence (P35453 263-343 T313A): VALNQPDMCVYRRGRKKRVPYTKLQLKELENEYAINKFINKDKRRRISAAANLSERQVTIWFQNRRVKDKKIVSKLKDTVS
HOXD13 (Homo sapiens, UniProt P35453 263-343, T313R), sequence (P35453 263-343 T313R): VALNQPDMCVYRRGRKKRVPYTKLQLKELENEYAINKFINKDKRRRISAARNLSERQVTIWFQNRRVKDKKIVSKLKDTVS
HOXD13 (Homo sapiens, UniProt P35453 263-343), sequence (P35453 263-343): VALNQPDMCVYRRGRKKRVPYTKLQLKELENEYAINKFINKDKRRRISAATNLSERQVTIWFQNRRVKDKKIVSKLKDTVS
HOXA4 (Homo sapiens, UniProt Q00056 201-287, W262R), sequence (Q00056 201-287 W262R): as the sequence (Q00056 201-287 R217L) above, with L17R, W62R counted along it
HOXA7 (Homo sapiens, UniProt P31268 116-202), sequence (P31268 116-202): as the sequence (P31268 116-202 W177C) above, with C62W counted along it
HOXA4 (Homo sapiens, UniProt Q00056 201-287), sequence (Q00056 201-287): as the sequence (Q00056 201-287 R217L) above, with L17R counted along it
HOXC10 (Homo sapiens, UniProt Q9NYD6 254-340), sequence (Q9NYD6 254-340): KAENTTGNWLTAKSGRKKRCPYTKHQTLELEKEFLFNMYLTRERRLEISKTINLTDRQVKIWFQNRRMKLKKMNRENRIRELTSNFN
HOXC10 (Homo sapiens, UniProt Q9NYD6 254-340, K271E), sequence (Q9NYD6 254-340 K271E): as the sequence (Q9NYD6 254-340) above, with K18E counted along it

For CGGGCTCC, the binding signal is 9.62 upbm affinity estimate (log intensity, higher = more binding, comparable within an allelic series) in assay [1]; 8.72 upbm affinity estimate (log intensity, higher = more binding, comparable within an allelic series) in assay [2]; 9.45 upbm affinity estimate (log intensity, higher = more binding, comparable within an allelic series) in [3]; 9.29 upbm affinity estimate (log intensity, higher = more binding, comparable within an allelic series) in assay [4]; 9.04 upbm affinity estimate (log intensity, higher = more binding, comparable within an allelic series) in assay [5]; 8.33 upbm affinity estimate (log intensity, higher = more binding, comparable within an allelic series) in assay [6].
With AATAAGTG, in assay [7], the binding signal was 10.6 upbm affinity estimate (log intensity, higher = more binding, comparable within an allelic series).
CCCGGCGG: the binding signal in assay [8] is 8.98 upbm affinity estimate (log intensity, higher = more binding, comparable within an allelic series); in [9], 9.13 upbm affinity estimate (log intensity, higher = more binding, comparable within an allelic series); in assay [10], 9.17 upbm affinity estimate (log intensity, higher = more binding, comparable within an allelic series); in [11] it was 9 upbm affinity estimate (log intensity, higher = more binding, comparable within an allelic series); in assay [12] it was 9.22 upbm affinity estimate (log intensity, higher = more binding, comparable within an allelic series); in assay [13] it was 9.12 upbm affinity estimate (log intensity, higher = more binding, comparable within an allelic series).
Take ACCACTTA: in [14], the binding signal is 10.9 upbm affinity estimate (log intensity, higher = more binding, comparable within an allelic series).
Take ACGGCTGG: the binding signal in assay [2] is 9.44 upbm affinity estimate (log intensity, higher = more binding, comparable within an allelic series); in [5] it was 9.39 upbm affinity estimate (log intensity, higher = more binding, comparable within an allelic series).
With GTACTTAA, in assay [15], the binding signal was 11.9 upbm affinity estimate (log intensity, higher = more binding, comparable within an allelic series).
As for AATTAGCT, the binding signal in assay [2] was 12.2 upbm affinity estimate (log intensity, higher = more binding, comparable within an allelic series); in assay [5] it was 10.9 upbm affinity estimate (log intensity, higher = more binding, comparable within an allelic series).
As to CGGTCCAA, the binding signal in [16] was 7.89 upbm affinity estimate (log intensity, higher = more binding, comparable within an allelic series).
On to ACGCGCAG, for which, in assay [6], the binding signal is 9.2 upbm affinity estimate (log intensity, higher = more binding, comparable within an allelic series).
As for CTAATTGC, the binding signal in assay [1] is 10.4 upbm affinity estimate (log intensity, higher = more binding, comparable within an allelic series); in [17], 11.4 upbm affinity estimate (log intensity, higher = more binding, comparable within an allelic series); in assay [3], 11.8 upbm affinity estimate (log intensity, higher = more binding, comparable within an allelic series); in [4], 13.8 upbm affinity estimate (log intensity, higher = more binding, comparable within an allelic series); in [18], 8.67 upbm affinity estimate (log intensity, higher = more binding, comparable within an allelic series).
In the case of ACCCGGGC, the binding signal was 9.14 upbm affinity estimate (log intensity, higher = more binding, comparable within an allelic series) in [2] and 9.37 upbm affinity estimate (log intensity, higher = more binding, comparable within an allelic series) in assay [5].
On to CCGGAGCC, for which the binding signal in assay [1] was 9.74 upbm affinity estimate (log intensity, higher = more binding, comparable within an allelic series); in assay [3], 9.76 upbm affinity estimate (log intensity, higher = more binding, comparable within an allelic series); in assay [4], 9.77 upbm affinity estimate (log intensity, higher = more binding, comparable within an allelic series).
As to CACGCGTG, the binding signal was 7.84 upbm affinity estimate (log intensity, higher = more binding, comparable within an allelic series) in assay [16] and 9.41 upbm affinity estimate (log intensity, higher = more binding, comparable within an allelic series) in assay [6].
Regarding CCGGTGGC, the binding signal is 9.44 upbm affinity estimate (log intensity, higher = more binding, comparable within an allelic series) in assay [19]; 9.29 upbm affinity estimate (log intensity, higher = more binding, comparable within an allelic series) in assay [7]; 9.43 upbm affinity estimate (log intensity, higher = more binding, comparable within an allelic series) in assay [20].
As for ATAATGGG, the binding signal in [17] was 11.2 upbm affinity estimate (log intensity, higher = more binding, comparable within an allelic series); in assay [18], 8.88 upbm affinity estimate (log intensity, higher = more binding, comparable within an allelic series).
For the sequence CCGACGCC, the binding signal in [17] was 8.58 upbm affinity estimate (log intensity, higher = more binding, comparable within an allelic series); in [18], 8.45 upbm affinity estimate (log intensity, higher = more binding, comparable within an allelic series).
With CGTGCACG, in assay [6], the binding signal was 9.56 upbm affinity estimate (log intensity, higher = more binding, comparable within an allelic series).
CCAGCCAG: the binding signal was 9.41 upbm affinity estimate (log intensity, higher = more binding, comparable within an allelic series) in assay [19]; 9.59 upbm affinity estimate (log intensity, higher = more binding, comparable within an allelic series) in assay [7]; 9.56 upbm affinity estimate (log intensity, higher = more binding, comparable within an allelic series) in assay [20].
Take CCTGGGCC: the binding signal in assay [14] was 10.1 upbm affinity estimate (log intensity, higher = more binding, comparable within an allelic series); in [15], 9.99 upbm affinity estimate (log intensity, higher = more binding, comparable within an allelic series).
Turning to CGGTCGGC, the binding signal in [16] is 7.99 upbm affinity estimate (log intensity, higher = more binding, comparable within an allelic series).
With CCGACCTC, the binding signal in [19] is 9.52 upbm affinity estimate (log intensity, higher = more binding, comparable within an allelic series); in assay [7], 9.45 upbm affinity estimate (log intensity, higher = more binding, comparable within an allelic series); in assay [20], 9.44 upbm affinity estimate (log intensity, higher = more binding, comparable within an allelic series).
